From PubChem BioAssay
Shiga inhibitor: inhibitors of Shiga toxin in Vero cells; 290,000 compounds, 9.2% hits; Vero cells, Shiga toxin protein synthesis inhibition reporter; AID 2315; inhibition, % at 38.7 µM; in the data active = inhibition mostly above about 28%, no sharp cut-off; inactive = mostly below about 43%; note: 0% is about no effect
LmPK inhibitor: inhibitors of Leishmania mexicana pyruvate kinase. Potency, µM (series often up to 57.5 µM), for inactives: top-dose activity change, negative = inhibition, actives largely listed as inhibitors. Q27686. AID 1721. 290,000 compounds, 0.37% hits. purified LmPK, Kinase-Glo ATP luminescence, 1 h; note: potency is the fitted concentration of half-maximal effect; % is set by controls: 0 for no effect and ±100 for the full control effect
Target sequence (Q27686 whole entry, looked up): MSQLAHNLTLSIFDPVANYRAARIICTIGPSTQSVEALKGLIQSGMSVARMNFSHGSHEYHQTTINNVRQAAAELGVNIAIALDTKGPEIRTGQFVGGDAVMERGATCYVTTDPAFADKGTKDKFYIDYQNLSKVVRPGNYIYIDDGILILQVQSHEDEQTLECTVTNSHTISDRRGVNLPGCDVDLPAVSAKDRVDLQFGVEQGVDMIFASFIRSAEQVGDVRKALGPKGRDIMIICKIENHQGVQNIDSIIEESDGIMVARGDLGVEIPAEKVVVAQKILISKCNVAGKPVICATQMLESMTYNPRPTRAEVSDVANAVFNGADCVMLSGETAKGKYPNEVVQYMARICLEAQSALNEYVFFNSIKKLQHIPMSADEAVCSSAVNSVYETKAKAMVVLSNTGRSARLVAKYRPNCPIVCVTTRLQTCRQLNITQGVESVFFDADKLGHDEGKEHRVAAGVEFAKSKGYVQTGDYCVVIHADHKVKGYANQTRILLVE
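Screened at intermediate enzyme activity to detect both inhibitors and activators: LmPK at 0.1 nM, with a 0.5 nM enzyme column as activation reference. PEP 0.5 mM, ADP 0.1 mM; ATP detected by luminescence after 1 h.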
Tb PYK inh: T. brucei pyruvate kinase inhibition | AID 624173 | TbPYK enzyme, Kinase-Glo Plus ATP luminescence, 45 min | 410,000 compounds, 0.12% hits | Q57TT1 | Potency, µM (doses to about 76.8 µM), for the others: at the top dose activity, negative = inhibition, actives largely listed as inhibitors; note: potency is the fitted concentration of half-maximal effect; % is set by controls: 0 for no effect and ±100 for the full control effect; nearly all actives have a fitted effect of over 50% in size
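Activity of T. brucei pyruvate kinase was followed by Kinase-Glo Plus luminescence after the enzyme reacted 45 min at room temperature with 130 uM ADP (final) and substrate. Test compounds were added before ADP at multiple concentrations.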
Giardia FBPA inh: inhibitors of Giardia lamblia fructose-1,6-bisphosphate aldolase | 290,000 compounds, 0.71% hits | Potency, µM (doses to about 59.6 µM), for inactives: at the top dose activity, negative = inhibition, usual class: inhibitors | purified Giardia FBPA | AID 2451; note: potency is the fitted concentration of half-maximal effect; % is set by controls: 0 for no effect and ±100 for the full control effect; nearly all actives have a fitted effect of over 55% in size
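Giardia FBPA (40 nM reagent) was preincubated 10 min at RT with compound (up to 57.5 uM final), then substrate plus GAPDH/TPI/NAD/arsenate coupling system with diaphorase/resazurin was added; resorufin fluorescence (525/598 nm) was read after 20 min.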
Cycloheximide cs: counter-screen hit for Shiga toxin inhibitors, cycloheximide; cell reporter, cycloheximide protein synthesis inhibition counterscreen; max response, %; 300,000 compounds, 12% hits; in the data active = max response mostly above about 13%, no sharp cut-off; inactive = mostly below about 14%; note: read at 38.3 µM for the half of the compounds with a filed dose; 0% is about no effect
RE007 growth inh: less growth of the S. pombe RE007 Vpr strain; S. pombe RE007 Vpr strain, BacTiter-Glo ATP luminescence, 24 h; Potency, µM (series often up to 92.2 µM), inactives show at the top dose activity change, negative = less growth, usual class: inhibitors; 360,000 compounds, 0.21% hits; active = well fitted falling curve with a large enough effect; inconclusive = small, poorly fitted or top-dose-only effect; inactive = no such curve, though single readings can be large or run the other way; note: potency is the fitted concentration of half-maximal effect; % is set by controls: 0 for no effect and ±100 for the full control effect; nearly all actives have a fitted effect of over 50% in size
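Fission yeast RE007 carrying one integrated HIV-1 vpr copy, seeded at OD 0.01 in PMG+AL medium with 23 nL pinned compound. Grown 24 h at 30 degrees; viability read by BacTiter-Glo luminescence after 5 min.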
Starred values were filed as active, the others as inactive; u = inconclusive; x = not tested or not shown; [ ] = dose if it differs, or a comment. Only a selection was taken, and hits are over-represented in it overall. Unless noted, calls come from the whole dose curve; as a rule, active = well fitted curve in the direction sought with a large enough effect; inconclusive = small, poorly fitted or top-dose-only effect, or another doubt; inactive = no such curve, though single readings can be large; an effect the other way counts as inactive or inconclusive.

SMILES	Shiga inhibitor	LmPK inhibitor	Tb PYK inh	Giardia FBPA inh	Cycloheximide cs	RE007 growth inh
C/C(=N/NC(=O)c1cccc(Br)c1)C1CC2CCC1C2 (configuration not stated)	37.8	-7.0%	3.6%	x	47.4*	-16.0%
O=C(/C=C/c1ccccc1)c1ccc(O)cc1	x	x	x	-0.8%	x	x
CN(C)c1ccc(N=Nc2cccc3ccoc23)cc1	136.8*	-14.6%	1.6%	-4.8%	55.6*	x
Cc1ccc(C)c(OCCn2cc(/C=C(\C#N)C(=O)NCc3ccco3)c3ccccc32)c1	-8.0	-3.2%	-4.0%	-2.4%	-1.6	12.1%
Cc1ccc(NC(=O)COc2ccc(Br)cc2CO)cc1	69.5	-3.2%	6.0%	-5.1%	26.5*	-11.7%
Cc1cc(C)cc(-n2c(SCC(=O)Nc3cccc(F)c3)nc3c([nH]c4ccccc43)c2=O)c1	x	x	-2.9%	x	x	x
CCCOC(=O)c1ccc(NC(=O)COC)cc1	49.8*	8.2%	-2.9%	6.8%	30.4	-16.8%
NC(=O)C(C(=O)/C=C/c1ccc(Cl)cc1)=C1SCCS1	39.2	0.9%	0.9%	2.9%	15.4*	-0.9%
O=C(Nc1ccc2ccccc2n1)c1ccccc1Br	131.2*	-15.8%	-4.8%	-12.1%	41.1*	-23.8%
Cc1ccc(Cl)cc1NS(=O)(=O)c1cc2c3c(c1)CC(=O)N3CCC2	x	x	0.3%	x	x	x
CCOc1ccc(NC(=O)CCS(=O)(=O)c2cc3c4c(c2)CCN4C(=O)CC3)cc1	x	x	-6.6%	x	x	x
CC(C)c1ccc(N2C(=NC(=O)C3CCCO3)SC3CS(=O)(=O)CC32)cc1 (configuration not stated)	9.9	2.9%	0.0%	x	-6.6	0.3%
CC1(C)OC(=O)C(=NNc2ccc(C(=O)O)cc2)C(=O)O1	17.1	2.6%	4.7%	-3.6%	14.9	18.2%
CC1=NN(c2cccc(F)c2)C(=O)/C1=C/c1ccc(N(C)C)cc1	-10.8	-7.4%	-0.7%	6.4%	1.8	0.0%
Cc1cc(O)c(C(C)C)cc1N=Cc1ccc(N(C)C)cc1	x	x	u	x	x	-6.8%
O=C(NNc1nc2ccccc2s1)Nc1ccc(Cl)c(Cl)c1	59.6*	-3.6%	-7.7%	-6.4%	39.7*	-1.7%
N#CCCN1CCN(Cc2ccccc2)CCC1=O	-9.2	-13.3%	4.4%	7.6%	0.6	-24.4%
CNc1oc(-c2cccc3ccccc23)nc1C#N	63.7	3.2%	3.7%	1.8%	5.1	-0.1%
CCC(=O)Nc1cccc(-c2ccc(N3CCN(C)CC3)nn2)c1	73.7*	-5.6%	-2.4%	2.3%	15.9*	6.4%
CCOC(=O)C1CCN(C(=O)/C=C/c2ccccc2)CC1	72.6*	7.1%	2.0%	5.2%	33.0	28.8%
CCOc1ccc(S(=O)(=O)c2c(C(=O)c3ccc(C)cc3)cnc3cc4c(cc23)OCCO4)cc1	15.8	-1.6%	-2.4%	-0.7%	3.7	15.0%
C/C(=N\NC(=O)c1cccnc1)c1ccc(OC2OCCOC2Oc2ccc(/C(C)=N/NC(=O)c3cccnc3)cc2)cc1 (configuration not stated)	53.7*	0.1%	-14.6%	-4.9%	16.3*	47.9%
CCOc1ccc(-n2c(=O)c3c(C)c(C(=O)N(C)C)sc3n(CC(=O)Nc3c(C)cc(C)cc3C)c2=O)cc1	x	x	-2.1%	x	x	x
O=C(N/N=C/c1ccccc1Cl)c1n[nH]c2c1CCCC2	54.5*	u	u	5.3%	92.1*	-10.0%
O=C(NNC1=C(C(=O)C(F)(F)F)CCC1)c1cccnc1	50.4	7.6%	1.9%	4.3%	37.5*	15.4%
SMILES	Shiga inhibitor	LmPK inhibitor	Tb PYK inh	Giardia FBPA inh	Cycloheximide cs	RE007 growth inh
Cc1ccc([N+](=O)[O-])cc1NC(=O)c1ccc2c(c1)OCO2	67.5	-0.3%	0.2%	-0.1%	0.9	-16.3%
COc1ccc(C2CC(c3ccc(OC)c(OC)c3)=NN2S(C)(=O)=O)cc1 (configuration not stated)	88.2*	-0.2%	-21.2%	5.8%	63.1*	15.2%
c1ccc(-c2cn3c(n2)CCC3)cc1	5.3	4.7%	2.3%	1.5%	6.9	-11.9%
Cc1cccc(-c2nnc(NC(=O)c3ccco3)s2)c1	21.9	-7.8%	-4.4%	x	20.6*	-16.5%
Cc1ccnc(NC(=O)c2cccc(S(=O)(=O)N3CCCC3)c2)c1	22.4	-8.3%	-1.0%	x	24.7*	-2.2%
CCC(C(=O)OC)n1cnc2c(nnn2-c2ccc(F)cc2)c1=O (configuration not stated)	17.3	-3.9%	-7.7%	4.8%	9.1*	-8.8%
COc1ccc(-n2nc(C(=O)NCC(=O)N3CCN(c4ccc(F)cc4)CC3)c3ccccc3c2=O)c(OC)c1	28.8	8.4%	3.7%	-0.2%	16.1*	-2.0%
Cc1ccccc1OCC(=O)Nc1ccc2nc(SCC(N)=O)sc2c1	x	x	-0.3%	x	x	x
NNc1ccccc1C(F)(F)F	62.8	1.7%	-0.2%	-9.9%	28.2*	22.4%
CC(=O)c1ccc(NC(=O)C2C3C=CC(O3)C2C(=O)O)cc1 (configuration not stated)	5.9	-2.2%	1.7%	9.2%	13.0	7.0%
N#C/C(=C\c1ccc(OC(=O)c2ccc(Cl)s2)cc1)c1nc2ccccc2[nH]1	17.4*	-2.8%	-4.6%	4.7%	49.5*	-19.5%
NC(=O)c1ccsc1NC(=O)CCc1ccccc1	x	-4.5%	-7.0%	-12.2%	43.9*	-10.9%
COc1ccc(-c2csc3nc[nH]c(=O)c23)cc1	17.9	-2.8%	2.6%	-0.2%	2.2	15.1%
Brc1ccc(-c2nc(-c3ccncc3)no2)cc1	25.0	5.4%	-4.1%	15.6%	7.0	-6.0%
COC(=O)c1c(C)[nH]c(/C=N/Nc2ccccc2)c1C	60.5	1.6%	0.1%	-19.2%	20.5*	37.0%
CC(O)(C#CCN1CCCCC1)c1ccccc1 (configuration not stated)	11.7	0.3%	-13.0%	6.6%	-1.3	0.6%
CC(=O)c1ccc(NC(=O)c2cccc(S(=O)(=O)N3CCN(C)CC3)c2)cc1	104.1*	0.1%	3.1%	0.6%	40.7*	7.7%
COc1ccccc1CNC(=O)CCCn1c(=O)c2cccn2c2ccccc21	x	x	1.2%	x	x	x
O=C(CC1Oc2ccccc2NC1=O)NCc1ccccc1 (configuration not stated)	14.0	-2.5%	1.0%	1.9%	-2.9	2.4%
COc1ccc(NC(=O)Nc2cccc(OC)c2)cc1	x	x	5.7%	x	x	-5.6%
Cc1ccc(NC(=O)C2CCCN(c3nccc(C)n3)C2)c(C)c1 (configuration not stated)	-6.7	-7.7%	-1.8%	0.0%	-1.4	7.9%
COc1cccc(C(=O)Nc2ccccc2F)c1	98.2*	-28.7%	-3.3%	-3.0%	30.0*	-3.2%
O=C1NC(=Nc2ccccc2)S/C1=C/c1cccnc1	22.8	15.8%	-5.6%	-1.8%	14.7	-5.0%
C(=NN=Cc1c[nH]c2ccccc12)c1c[nH]c2ccccc12	x	x	3.6%	x	x	-18.8%
